# Records with an inconclusive call do not appear. Values without a mark were called inactive. Calls come from the whole dose curve; as a rule, active = well fitted curve in the direction sought with a large enough effect; inconclusive = small, poorly fitted or top-dose-only effect, or another doubt; inactive = no such curve, though single readings can be large or run the other way.
# Tested on: NanoLuc luciferase (engineered Oplophorus gracilirostris luciferase)
# Assay: Confirmatory Nanoluciferase (NLuc) qHTS assay for identification of artifact compounds. Note: % of control where 0% means no effect.
# Details: secreted NLuc in S16 cell medium, luminescence, 5 min; series mostly up to 39 µM; activity change, negative = inhibition: at the top concentration
# Outline: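 Compounds were preincubated 15 min at room temperature with diluted secreted NanoLuc from S16 cell medium, then read by luminescence 5 min after Nano-Glo substrate. Percent inhibition versus DMSO and no-enzyme controls fitted by 4-parameter Hill curve.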
row,Compound,"activity change, negative = inhibition"
1,CCCn1c(C)nc2c(N3CCCN(Cc4ccccc4)CC3)nc(C)nc21,-1.03%
2,OC[C@H]1O[C@@H](O[C@@H]2OC=C[C@H]3[C@H](O)[C@@H]4O[C@]4(CO)[C@@H]23)[C@H](O)[C@@H](O)[C@@H]1O,3.73%
3,C=C[C@@]1(C)CC(=O)[C@]2(O)[C@@]3(C)[C@@H](O)CCC(C)(C)[C@@H]3[C@H](OC(=O)CCN(C)C)[C@H](OC(C)=O)[C@@]2(C)O1,-11.8% [at 78.4 µM]
4,COc1cccc(N2CCN(c3c4c(nc5nncn35)CCC4)CC2)c1,-13.7%
5,Cc1ccc(S(=O)(=O)N2CCN(c3nc(-c4cccs4)nc4cccnc34)CC2)cc1,-0.839%
6,O=C1NC(=O)/C(=C/c2cccn2-c2ccc(P(=O)(O)O)cc2)N1,-3.45%
7,CC(C)CCC[C@@H](C)[C@H]1CC[C@H]2[C@@H]3CC[C@@H]4C[C@H](O)CC[C@]4(C)[C@H]3CC[C@]12C,-5.09%
8,CC(=O)S[C@H]1CC2=CC(=O)CC[C@@]2(C)[C@H]2CC[C@@]3(C)[C@H](CC[C@]34CCC(=O)O4)[C@@H]12,-2.1% [at 19.8 µM]
9,Cc1ccc2nc(-c3cccnc3)c(Nc3ccccc3C)n2c1,3.45%
10,O=C(CSc1nc(-c2ccccc2)cn1-c1ccccc1)Nc1ccccc1,-12.3%
11,O=C1c2ccccc2C(=O)N1Cc1ccccn1,-0.535%
12,CCCC(=O)Nc1cc2nn(-c3ccccc3)nc2cc1C,-5.59%
13,CC(Sc1oc(-c2cccs2)nc1S(=O)(=O)c1ccccc1)c1ccccc1 (centres undefined),-16.5%
14,COc1ccc(OC(=O)c2nc(SCc3ccccc3F)ncc2Cl)cc1,-0.614%

# — PubChem BioAssay AID1845224 (National Center for Advancing Translational Sciences (NCATS), 2023)
